From ChEMBL document CHEMBL3433997, “St. Jude Leishmania screening dataset” (2016)

Experiments:
Type in all cases: functional
[1] = biological target: Solute carrier family 2, facilitated glucose transporter member 1 (Homo sapiens) (UniProt P11166); assay: ST_JUDE_LEISH: Cytotoxicity at 2uM final concentration against transgenic Leishmania Mexicana promastigotes LmGLUT1 that are glucose transport deficient and complemented with the human glucose transporter GLUT1. Activity is measured by DNA content using SYBR green in vitro
Chain of Solute carrier family 2, facilitated glucose transporter member 1 (Homo sapiens) (P11166 whole entry): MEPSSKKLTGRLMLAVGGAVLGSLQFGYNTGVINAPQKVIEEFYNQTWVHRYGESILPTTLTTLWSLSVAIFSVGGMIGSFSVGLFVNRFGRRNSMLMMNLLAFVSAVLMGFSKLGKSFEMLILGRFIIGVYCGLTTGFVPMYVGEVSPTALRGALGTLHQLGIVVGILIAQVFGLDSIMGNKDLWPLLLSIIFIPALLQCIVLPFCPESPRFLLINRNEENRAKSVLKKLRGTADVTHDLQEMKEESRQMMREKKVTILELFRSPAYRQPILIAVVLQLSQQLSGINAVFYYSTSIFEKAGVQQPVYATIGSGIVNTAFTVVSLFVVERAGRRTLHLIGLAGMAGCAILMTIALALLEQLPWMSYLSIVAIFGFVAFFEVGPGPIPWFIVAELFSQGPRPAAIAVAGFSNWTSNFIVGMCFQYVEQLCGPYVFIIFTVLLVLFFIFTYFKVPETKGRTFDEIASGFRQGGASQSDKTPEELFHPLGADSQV

[2] = biological target: Hexose transporter 1 (Plasmodium falciparum) (UniProt O97467); assay: ST_JUDE_LEISH: Cytotoxicity at 2uM final concentration against transgenic Leishmania Mexicana promastigotes LmPfHT that are glucose transport deficient and complemented with the Plasmodium falciparum hexose transporter. Activity is measured by DNA content using SYBR green in vitro
[3] = biological target: Glucose transporter (Leishmania mexicana) (UniProt O61059); assay: ST_JUDE_LEISH: Cytotoxicity at 2uM final concentration against transgenic Leishmania Mexicana promastigotes LmGT2 that are glucose transport deficient and complemented with the L. Mexicana glucose transporter 2. Activity is measured by DNA content using SYBR green in vitro

SMILES | inhibition [1] [%] | inhibition [2] [%] | inhibition [3] [%]
COc1ccc(CNCc2ccc(F)cc2)cc1-c1ccc(S(=O)(=O)NCCN2CCCC2)cc1 | 7.44 | 6.73 | 5.24
Cc1cc2ncn(-c3ccnc(N4CCN(CCCN5CCCC5)CC4)n3)c2cc1C | 4.77 | 3.43 | 2.01
CC(C)CCN1CCCN(Cc2ccc(C(=O)NCc3ccc(Cl)cc3)cc2)CC1 | 2.09 | 0.59 | -0.7
CCn1c(CN2CCN(Cc3ccccc3)CC2)nc2cc(NC(=O)c3cccs3)ccc21 | 1.2 | 1.22 | -1.93
CN1CCC(N(Cc2ccc(-c3ccc(Cl)cc3)cc2)C(=O)Cn2c(CCc3cccc(F)c3F)cc(=O)c3ccccc32)CC1 | 8.97 | 3.73 | 8.07
COc1ccc(C(=O)CCC(=O)N(Cc2ccc(-c3ccc(CNCCc4ccc(S(C)(=O)=O)cc4)cn3)cc2)C2CC3CCC2C3)cc1F (configuration not stated) | 12.7 | 9.69 | 8.16
O=C(Nc1nccs1)c1sc2ccccc2c1O | 3.63 | 2.26 | 1.45
O=C(Nc1ccc2c(c1)CCN(C1CCC1)CC2)c1ccc(-c2cn3ccccc3n2)cc1 | 3.01 | 1.01 | 3.48
CC(=O)Nc1ccc(S(=O)(=O)N2CCN(c3nc(NC4CCCC4)c4ccccc4n3)CC2)cc1 | 0.69 | 3.35 | 2.94
N=C(NCCc1ccccc1Cl)c1ccc2ccccc2c1 | -1.42 | -1.63 | -2.06
N=C(N)c1ccc(C=Cc2ccc(C(=N)N)cc2O)cc1 | -0.26 | -0.04 | -0.9
O=S(=O)(NCCN1CCCC1)c1ccc(-c2ccc(CNC3Cc4ccccc4C3)cc2)cc1F | 6.55 | 13.9 | 5.36
Cc1[nH]c2c(C)cccc2c1C1CCN(CCC2CCN(C(=O)/C=C/c3ccc(Cl)c(Cl)c3)CC2)CC1 | 3.84 | 3.13 | 2.49
Nc1ncc(-c2ccsc2)cc1-c1nc2ccccc2[nH]1 | 2.86 | 6.79 | 2.5
COc1cccc2c(NN=Cc3cccc(F)c3)ccnc12 | 3.44 | 2.06 | 1.75
Fc1ccc2[nH]c(-c3ccc(-c4ccc(CNCCN5CCNCC5)cc4)s3)nc2c1 | 0 | 1.98 | -0.23
O=C(O)/C=C/c1cccc(F)c1F | 1.29 | 1.5 | 2.66

SMILES | inhibition [1] [%] | inhibition [2] [%] | inhibition [3] [%]
COc1cccc(C(NC(=O)c2ccccc2)c2ccc3cccnc3c2O)c1 (configuration not stated) | -0.96 | 2.16 | -1.64
CCCCCCN1CCC(NCc2cccc(C#N)c2)CC1 | 0.29 | 0.77 | 2.03
CC(C)CCOc1ccc(NC(=O)c2cccs2)cc1 | 4.93 | 5.81 | 5.27
Cn1nccc1C(=O)NCCNCc1cccc(-c2ccc(-c3nc4cc(C(F)(F)F)ccc4[nH]3)cc2)c1 | -3.3 | -1.43 | -2.04
COc1ccc(-c2ccc(S(=O)(=O)Nc3cc4c(cc3OC(C)C)CCN(C)CC4)cc2)cc1 | 1.81 | 2.48 | 1.21
N=c1sc2ccccc2n1CC(O)c1ccc(Cl)c(Cl)c1 (configuration not stated) | -1.41 | 1.26 | 0.57
CCN(CC)CCN(Cc1ccc(-c2ccc(C(F)(F)F)cc2)cc1)C(=O)Cn1c(CCc2cccc(F)c2F)nc(=O)c2cc(F)ccc21 | 4.48 | 2.96 | 4.5
CC1CCCCC1N(C)C1CCN(CCCNC(=O)C=Cc2cccc(C(F)(F)F)c2)CC1 (configuration not stated) | 4.22 | 2.29 | 1.79
CCCCN(CCCC)CC(O)c1cc(-c2ccc(Cl)cc2)nc2c(Cl)cc(Cl)cc12 (configuration not stated) | 6.76 | 7.36 | 4.19
O=S(=O)(Nc1ccc2nccc(N3CCNCC3)c2c1)c1ccc(-c2ccccc2)cc1 | 0.86 | 1.12 | 0.59
COc1ccc(Nc2nccc(-c3c(-c4cccc(NC(=O)c5c(F)cccc5F)c4)nn4ccccc34)n2)cc1Cl | 0.2 | 1.51 | -0.51
COc1cc2nc(N3CC(C)N(C(=O)Cc4ccc(-c5ccccc5)cc4)C(C)C3)nc(N)c2cc1OC (configuration not stated) | 6.24 | 5.22 | 3.8
CCc1ccc(NC(=O)c2ccc(CN3CCCN(CCC(C)C)CC3)cc2)cc1 | 7.61 | 4.69 | 5.85
COc1cc2nc(NCCc3cccc(Cl)c3)nc(NCc3ccccc3)c2cc1OC | 5.15 | 6.21 | 1.06
CC(C)c1ccc(NC(S)=NN=Cc2ccccn2)cc1 | 63.9 | 88.5 | 86.1
CCCC(CNCc1cccc(OC(F)(F)F)c1)CNc1cc(=O)c2ccccc2[nH]1 (configuration not stated) | 3.23 | 3.46 | 2.94
O=C(NCCCCN1CCC(O)(c2ccc3c(c2)OCO3)CC1)c1ccc(NC(=O)c2ccc(Cl)cc2)cc1 | -1.5 | 1.45 | -1.6
